The values below come from PubChem BioAssay AID1159580 (chemical genetic matrix, 2015).

The nature of this assay: chemical genetic growth profiling, strain panel (AID 1159580).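 Note: tested at 20 µM; growth read once vehicle control cultures reached saturation at 30 °C; 1 = growth at the plate median or of vehicle wells; lower values mean less growth of the strain.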 The conditions noted are these: growth OD.
The mark [1] stands for this setting: S. cerevisiae deletion strains, locus YAL013W, strain DEP1, hits give low values.
The mark [2] stands for this setting: S. cerevisiae deletion strains, locus YDR150W, strain NUM1, hits give low values.
[3] abbreviates: S. cerevisiae deletion strains, locus YGR229C, strain SMI1, hits give low values.
[4] abbreviates: S. cerevisiae deletion strains, locus YJR075W, strain HOC1, hits give low values.
[5] abbreviates: S. cerevisiae deletion strains, locus YMR263W, strain SAP30, hits give low values.
Setting [6] is: S. cerevisiae deletion strains, locus YPL241C, strain CIN2, hits give low values.
[7] abbreviates: S. cerevisiae deletion strains, locus YBR229C, strain ROT2, hits give low values.
The mark [8] stands for this setting: S. cerevisiae deletion strains, locus YDL101C, strain DUN1, hits give low values.
The mark [9] stands for this setting: S. cerevisiae deletion strains, locus YEL061C, strain CIN8, hits give low values.
Setting [10] is: S. cerevisiae deletion strains, locus YGR078C, strain PAC10, hits give low values.
The mark [11] stands for this setting: S. cerevisiae deletion strains, locus YHR030C, strain SLT2, hits give low values.
Setting [12] is: S. cerevisiae deletion strains, locus YHR087W, strain rtc3, hits give low values.
Where [13] appears, read: S. cerevisiae deletion strains, locus YJR043C, strain POL32, hits give low values.
Setting [14] is: S. cerevisiae deletion strains, locus YLR039C, strain RIC1, hits give low values.
Setting [15] is: S. cerevisiae deletion strains, locus YLR058C, strain SHM2 (second series), hits give low values.
The mark [16] stands for this setting: S. cerevisiae deletion strains, locus YLR085C, strain ARP6, hits give low values.
Setting [17] is: S. cerevisiae deletion strains, locus YLR262C, strain YPT6, hits give low values.
Where [18] appears, read: S. cerevisiae deletion strains, locus YML094W, strain GIM5, hits give low values.
Where [19] appears, read: S. cerevisiae deletion strains, locus YMR219W, strain ESC1, hits give low values.
Where [20] appears, read: S. cerevisiae deletion strains, locus YNL128W, strain TEP1, hits give low values.
Setting [21] is: S. cerevisiae deletion strains, locus YNL153C, strain GIM3, hits give low values.
The mark [22] stands for this setting: S. cerevisiae deletion strains, locus YNL298W, strain CLA4 (second series), hits give low values.
Setting [23] is: S. cerevisiae deletion strains, locus YNL322C, strain KRE1, hits give low values.
Where [24] appears, read: S. cerevisiae deletion strains, locus YNR030W, strain Alg12, hits give low values.
The mark [25] stands for this setting: S. cerevisiae deletion strains, locus YPL055C, strain LGE1, hits give low values.
Setting [26] is: S. cerevisiae deletion strains, locus YPR135W, strain CTF4, hits give low values.
Where [27] appears, read: S. cerevisiae strains, strain wild type, hits give low values.

SMILES strings stand for the structures. About 2,000 (36%) of roughly 5,500 compounds were called active. Inconclusive results (about 18%) are left out. The list shows a part of the results. Values without a mark were called inactive. Cut-off read from the data, not from the text of the source: active = normalized growth mostly below about 0.91 (no sharp cut-off); inconclusive = no clear call, values can overlap the other calls; inactive = mostly above about 0.92.

For the compound `NCCS(=O)O`, the normalized growth was 1.01 under setting [1]; 0.998 (S. cerevisiae deletion strains, locus YAL040C, strain CLN3, hits give low values); 1.01 (S. cerevisiae deletion strains, locus YCL061C, strain MRC1 (second series), hits give low values); 1 under setting [2]; 1.02 (S. cerevisiae deletion strains, locus YDR363W, strain ESC2, hits give low values); 1 (S. cerevisiae deletion strains, locus YER002W, strain NOP16, hits give low values). Also, the normalized growth under setting [3] was 1; the normalized growth under setting [4] was 1.01; the normalized growth under setting [5] was 1.01; the normalized growth (S. cerevisiae deletion strains, locus YMR307W, strain GAS1, hits give low values) is 1.01; the normalized growth (S. cerevisiae deletion strains, locus YNL175C, strain NOP13, hits give low values) is 1; the normalized growth (S. cerevisiae deletion strains, locus YNL197C, strain WHI3, hits give low values) is 1. Moreover, the normalized growth is 0.991 (S. cerevisiae deletion strains, locus YNL224C, strain SQS1, hits give low values); 1.03 (S. cerevisiae deletion strains, locus YOR083W, strain WHI5 (second series), hits give low values); 1 under setting [6].
In the case of `CC(=O)c1ccccc1OC(=O)c1c(-c2c(Cl)cccc2Cl)noc1C`, the normalized growth is, setting by setting: under setting [1], 0.996; under setting [7], 0.994; (S. cerevisiae deletion strains, locus YCL061C, strain MRC1, hits give low values) 0.996; under setting [8], 1.02; under setting [2], 0.882; under setting [9], 1.01. The normalized growth was 1.01 under setting [10]; 0.998 under setting [3]; 0.834 under setting [11]; 0.988 under setting [12]; 0.984 under setting [13]; 1.01 under setting [4]. In addition, the normalized growth by setting is: (S. cerevisiae deletion strains, locus YKL190W, strain CNB1, hits give low values) 0.995; under setting [14], 0.923; under setting [15], 1; under setting [16], 0.985; under setting [17], 0.935; under setting [18], 1.04. Besides, the normalized growth runs as follows: under setting [19], 1; under setting [5], 0.991; under setting [20], 1; under setting [21], 1; under setting [22], 1.02; under setting [23], 1.01. For the same compound, the normalized growth under setting [24] is 1; the normalized growth under setting [25] is 1.02; the normalized growth under setting [6] was 0.996; the normalized growth under setting [26] is 1.12; the normalized growth under setting [27] is 1.01.
For `Cc1onc(-c2ccccc2)c1C(=O)On1c(-c2ccccc2)nc2ccccc2c1=O`, the normalized growth was 0.963 under setting [1]; 0.988 under setting [7]; 0.944 under setting [8]; 0.922 (active) (S. cerevisiae deletion strains, locus YDL134C, strain PPH21, hits give low values); 0.902 under setting [2]; 0.933 under setting [9]. In addition, the normalized growth under setting [10] is 0.953; the normalized growth under setting [11] was 0.196 (active); the normalized growth under setting [12] is 1.05; the normalized growth under setting [13] was 0.987; the normalized growth under setting [4] was 0.92; the normalized growth under setting [14] was 0.236 (active). For the same compound, the normalized growth is 0.979 under setting [15]; 0.537 (active) under setting [16]; 0.21 (active) under setting [17]; 0.934 under setting [18]; 0.953 under setting [19]; 0.932 under setting [5]. Further, the normalized growth reads like this: under setting [20], 0.961; under setting [21], 1; under setting [22], 0.816 (active); under setting [23], 0.928 (active); under setting [24], 0.852 (active); (S. cerevisiae deletion strains, locus YOL006C, strain TOP1, hits give low values) 0.63 (active). The normalized growth was 0.973 under setting [25], 0.82 (active) under setting [6], 0.368 (active) under setting [26] and 0.888 (active) under setting [27].
Consider `CC(=O)NCCc1ccc(O)c(-c2c(O)c(O)c3c(c2O)C(=O)c2c(cc(O)c(C(=O)O)c2C(=O)O)C3=O)c1`, for which the normalized growth runs as follows: under setting [11], 1; (S. cerevisiae deletion strains, locus YHR079C, strain IRE1, hits give low values) 1.01; (S. cerevisiae deletion strains, locus YJL095W, strain BCK1, hits give low values) 0.992; (S. cerevisiae deletion strains, locus YJR066W, strain TOR1, hits give low values) 0.931; (S. cerevisiae deletion strains, locus YLR113W, strain HOG1, hits give low values) 1.01; (S. cerevisiae deletion strains, locus YNL183C, strain NPR1, hits give low values) 0.924. Further, the normalized growth is, setting by setting: (S. cerevisiae deletion strains, locus YOR231W, strain MKK1, hits give low values) 1.03; (S. cerevisiae deletion strains, locus YPL256C, strain CLN2, hits give low values) 1.04.
